Screens from PubChem BioAssay.
In the library only some 3.9% were active in any assay of this set; here they are far more common.
CDK5 p35 inh – inhibitors of human CDK5/p35 kinase. Q00535+Q15078. Recombinant CDK5/p35, ADP-Glo luminescence, 60 min. inhibition, % at 10 µM. 330,000 compounds, 0.01% hits;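 active = highest replicate inhibition of at least 50% and at least 75% of replicates reaching 50%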;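 note: plate controls were DMSO neutral control for no effect and GW8510 at 10 µM for full effect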
Target sequence (Q00535 whole entry, looked up): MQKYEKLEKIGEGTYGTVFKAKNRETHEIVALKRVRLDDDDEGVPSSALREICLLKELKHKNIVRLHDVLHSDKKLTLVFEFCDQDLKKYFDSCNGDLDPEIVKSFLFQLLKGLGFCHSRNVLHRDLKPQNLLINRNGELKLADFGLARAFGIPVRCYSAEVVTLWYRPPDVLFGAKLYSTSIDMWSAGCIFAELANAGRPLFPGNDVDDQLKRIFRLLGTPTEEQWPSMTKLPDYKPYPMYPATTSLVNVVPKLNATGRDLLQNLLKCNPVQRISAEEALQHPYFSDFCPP
Target sequence (Q15078 whole entry, looked up): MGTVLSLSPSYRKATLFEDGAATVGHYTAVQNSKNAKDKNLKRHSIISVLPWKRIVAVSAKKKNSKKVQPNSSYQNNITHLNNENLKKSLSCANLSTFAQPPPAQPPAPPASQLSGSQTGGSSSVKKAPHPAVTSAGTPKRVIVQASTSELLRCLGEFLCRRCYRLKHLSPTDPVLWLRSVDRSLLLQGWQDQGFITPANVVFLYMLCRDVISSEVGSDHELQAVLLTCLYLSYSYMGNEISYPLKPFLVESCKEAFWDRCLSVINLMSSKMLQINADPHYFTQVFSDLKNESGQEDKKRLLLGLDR
ALR inh – inhibitors of human sulfhydryl oxidase ALR; purified ALR, DTT oxidation, H2O2 HRP-luminol luminescence; P55789; inhibition, % (no concentration beside the values); 290,000 compounds, 3.8% hits;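 active = mean replicate inhibition above about 79%, with every replicate also reaching it, limit read from the data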
NSD2 HMT inh – NSD2 (human) methyltransferase inhibition | O96028 | NSD2 peptide methylation, AlphaScreen, 120 min | inhibition, % at 12.5 µM | 310,000 compounds, 0.54% hits | AID 743445; in the data active = inhibition above about 50%
Casp6 inh – caspase-6 (human) enzyme inhibition | inhibition, % at 12.5 µM | 350,000 compounds, 0.53% hits | P55212 | AID 686996 | purified caspase-6, Z-VEID-R110 cleavage fluorescence;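 active = mean inhibition across replicates at least about 35%, with every replicate also reaching that limit, limit read from the data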;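 note: 0% = median of neutral control wells and 100% = no fluorescence left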
SUMO Mot1 rescue – blocks SUMOylation pathway, rescuing yeast Mot1-301 growth. AID 2716. 320,000 compounds, 1% hits. growth rescue, % at 18.8 µM. S. cerevisiae Mot1-301 growth rescue, ATP luminescence, 38.5C; percent above DMSO median, 100 means doubled;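 active = every valid replicate shows activation above 250% relative to neutral control wells; inactive = the rest, any valid replicate at or below 250%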;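 note: OY570 slx delta 5 strain wells were the positive control but not used for scaling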
N-glyco inh – N-linked glycosylation inhibition; D54 ERlucT glycosylation luciferase reporter, 24 h; percent of 100 nM tunicamycin response; reporter increase, % at 12.5 µM; 360,000 compounds, 0.23% hits; AID 588692;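 active = mean luciferase reporter signal, scaled so untreated is 0 and the glycosylation-blocking control 100, at or above a set limit in every replicate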;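 note: luciferase carries N-glycosylation sites so blocking glycosylation raises the light; 0% = median of neutral control wells and 100% = median of 100 nM tunicamycin wells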
Yeast Mot1 SUMO – yeast SUMO pathway inhibition in dose response; S. cerevisiae Mot1-301 galactose growth, ATP luminescence, 24 h; -100 = growth of slx-deleted rescue strain; AID 493004; shares compounds with SUMO Mot1 rescue; 2,300 tested, under 10 active; growth activity, percent, % at 42 µM;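 active = Signal drops as the depositor expects, and the fitted half-maximal dose is no more than ten times the top valid tested dose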;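 note: more negative values mean stronger growth rescue toward the control strain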
* hit, by the source's call.

`C/C(O)=C(\N=Nc1cc(C)ccc1O)C(N)=O` gave CDK5 p35 inh 0, ALR inh 2, NSD2 HMT inh 0, Casp6 inh 1, SUMO Mot1 rescue active, N-glyco inh 1 and Yeast Mot1 SUMO 1.
`Cc1nnsc1C(=O)N1CCC(CO)(Cc2ccccc2Cl)CC1` gave CDK5 p35 inh 1, NSD2 HMT inh -4, Casp6 inh 3, SUMO Mot1 rescue active, N-glyco inh 0 and Yeast Mot1 SUMO 1.
Cc1c(Cc2ccccc2)c(=O)oc2cc(OC(=O)c3ccccc3)ccc12 was read as CDK5 p35 inh 1, NSD2 HMT inh 0, SUMO Mot1 rescue 3 and N-glyco inh 0.
Screening O=C(NN=Cc1ccc(F)cc1)c1ccccc1NS(=O)(=O)c1cccs1 returned CDK5 p35 inh -1, NSD2 HMT inh 0, Casp6 inh 0, SUMO Mot1 rescue -11 and N-glyco inh 0.
CC(C)[N+]1(C)[C@@H]2CC[C@@H]1CC(OC(=O)C(CO)c1ccccc1)C2 (some centres not stated) was read as CDK5 p35 inh 0, ALR inh -15, Casp6 inh 1, SUMO Mot1 rescue 371*, N-glyco inh 3 and Yeast Mot1 SUMO 0.
Screening COc1ccc(CN(CC(=O)NCC2CCCO2)C(=O)CCC(=O)Nc2cc(C)on2)cc1 (configuration not stated) returned CDK5 p35 inh -3, ALR inh -4, NSD2 HMT inh 2, SUMO Mot1 rescue 392*, N-glyco inh 2 and Yeast Mot1 SUMO 1.
For O=C(O)c1cccc(NS(=O)(=O)c2ccc3nnn(O)c3c2)c1 the results were CDK5 p35 inh 0, ALR inh -1, NSD2 HMT inh 28, SUMO Mot1 rescue 15 and N-glyco inh 1.
Screening CCOC(=O)CS(=O)(=O)c1ccc2ccccc2c1 returned CDK5 p35 inh -2, ALR inh -14, NSD2 HMT inh 0, SUMO Mot1 rescue 955*, N-glyco inh 0 and Yeast Mot1 SUMO 2.
`O=C(c1ccccc1)N1C[C@@H]2[C@H](c3ccccc31)[C@H](CO)N2C(=O)c1ccccn1` gave Casp6 inh -1.
Screening CC(=O)c1c(Nc2cccc(F)c2)oc(C)cc1=O returned CDK5 p35 inh 0, NSD2 HMT inh 6, Casp6 inh -3, SUMO Mot1 rescue 952*, N-glyco inh -1 and Yeast Mot1 SUMO 0.
`Cc1ccc2nc(/C(C#N)=C\c3cc(O)ccc3[N+](=O)[O-])[nH]c2c1` gave CDK5 p35 inh 0, ALR inh 98*, NSD2 HMT inh 12, Casp6 inh 11, SUMO Mot1 rescue 503*, N-glyco inh 1 and Yeast Mot1 SUMO 0.
COc1ccc(S(=O)(=O)Nc2ccc3c(c2)C(=O)N([C@H](C)CO)C[C@@H](C)[C@@H](CN(C)Cc2ccc4c(c2)OCO4)O3)cc1 was read as Casp6 inh 1.
CC=Cc1ccc2n(c1=O)C[C@H]1[C@H](CO)[C@@H](C(=O)N3CCOCC3)N(CC3CC3)[C@@H]21 (mixture of isomers) was read as Casp6 inh 0.
For CC(=O)Nc1ccc(S(=O)(=O)Nc2cccc(-c3ccc4nncn4n3)c2)cc1 the results were CDK5 p35 inh 1, ALR inh 3, NSD2 HMT inh -7, Casp6 inh 6, SUMO Mot1 rescue 528*, N-glyco inh 3 and Yeast Mot1 SUMO 0.
`Cc1c(C)c2c(C)nn(-c3ccccc3)c2[nH]c1=O` gave CDK5 p35 inh -3, ALR inh 4, NSD2 HMT inh -1, SUMO Mot1 rescue 14 and N-glyco inh 1.
O=C(N/N=C/C(Br)=C/c1ccccc1)c1cccnc1 was read as CDK5 p35 inh 2, ALR inh -9, NSD2 HMT inh 0, Casp6 inh 0, SUMO Mot1 rescue 500*, N-glyco inh 8 and Yeast Mot1 SUMO -2.
For CN(C)c1ccnc(Oc2ccc(Cl)cc2)c1C#N the results were CDK5 p35 inh 0, ALR inh 0, NSD2 HMT inh -3, Casp6 inh 4, SUMO Mot1 rescue -4 and N-glyco inh -1.
Screening CS(=O)(=O)N1CC(=O)N2[C@H](CO)[C@H](c3ccc(C#Cc4ccccc4)cc3)[C@@H]2C1 returned Casp6 inh -1.
For CCNC(=O)C1CC(=O)N(Cc2ccc3c(c2)OCO3)C(=Nc2ccc(F)cc2)S1 (configuration not stated) the results were CDK5 p35 inh -1, ALR inh -7, NSD2 HMT inh -1, SUMO Mot1 rescue 781*, N-glyco inh 1 and Yeast Mot1 SUMO 1.
`CCCCn1c(/C=N/Nc2nc3ccccc3[nH]2)nc2ccccc21` gave CDK5 p35 inh -1, ALR inh 3, NSD2 HMT inh 13, SUMO Mot1 rescue 418*, N-glyco inh 0 and Yeast Mot1 SUMO 0.
CC1Cc2ccccc2N1C(=O)CSc1nc2ccccc2s1 (configuration not stated) was read as CDK5 p35 inh 2, ALR inh 0, NSD2 HMT inh -1, Casp6 inh 1, SUMO Mot1 rescue 4 and N-glyco inh -2.
For COc1ccccc1Nc1cc2cc(Br)ccc2c(=O)[nH]1 the results were CDK5 p35 inh 2, ALR inh -19, SUMO Mot1 rescue -2 and N-glyco inh 22.
Cc1cc(C(=O)Nc2cccc3c2O[C@@H](CN(C)C(=O)NC2CCCCC2)[C@H](C)CN([C@@H](C)CO)C3=O)n(C)n1 was read as Casp6 inh 0.
`O=C1CC(c2ccccc2)c2ccc(O)cc2O1` (configuration not stated) gave CDK5 p35 inh 1, ALR inh 27, NSD2 HMT inh 0, SUMO Mot1 rescue active, N-glyco inh 2 and Yeast Mot1 SUMO 0.
`CN(C)C(=O)C[C@@H]1CC[C@@H]2[C@@H](COc3ccc(NC(=O)c4ccc(F)c(F)c4)cc3C(=O)N2C)O1` gave Casp6 inh 0.
CC(C)C1=CC(=Nc2ccc(S(N)(=O)=O)cc2)C=C(C(C)C)C1=O was read as CDK5 p35 inh 0, ALR inh 99*, NSD2 HMT inh 7, Casp6 inh -1, SUMO Mot1 rescue active, N-glyco inh 3 and Yeast Mot1 SUMO 0.
COc1ccccc1NCCC(=O)O was read as CDK5 p35 inh 0, NSD2 HMT inh -2, Casp6 inh -1, SUMO Mot1 rescue 4 and N-glyco inh -1.
For CO[C@@H]1CN(C)C(=O)c2cc(NC(C)=O)ccc2OC[C@H](C)N(CCc2ccccc2)C[C@@H]1C the results were Casp6 inh 0.
